# Test results as given in the supplement of paper PMC10849652.
# Targets with a hit are over-represented here; the source holds about 8,800 in all. About 0.5% of all pairs of compound and target were hits. Values without a mark were called inactive.
# Tests used:
# Assay in all cases: log2 fold change, soluble protein after heating vs DMSO (PISA); higher = thermal stabilisation; K562 lysate, 10 uM; active = over 0.2 and 3.5 SD of the protein, either way, in both replicates (recomputed)
# vemurafenib = compound: CCCS(=O)(=O)Nc1ccc(F)c(C(=O)c2c[nH]c3ncc(-c4ccc(Cl)cc4)cc23)c1F [vemurafenib]
# Outline: (§1)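 K562 pellets were dounce-homogenised in PBS pH 7.4 containing 1 mM MgCl2, and the crude extract, at 1 mg/mL protein, was exposed to 10 μM compound for 30 min. Aliquots were heated for 3 min across 48°C-58°C, pooled, brought to 0.5% NP-40 at 4°C and spun at 21,000xg for 90 min, with the supernatant taken as soluble protein. TMTpro 16plex LC-MS/MS with equalised channel sums quantified that protein. Values are log-two fold changes in thermal stability relative to solvent controls, taken from duplicates.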
# [1] = compound: CCCS(=O)(=O)Nc1ccc(F)c(C(=O)c2c[nH]c3ncc(Cl)cc23)c1F
# Outline: as §1
# barasertib = compound: CCN(CCCOc1ccc2c(Nc3cc(CC(=O)Nc4cccc(F)c4)[nH]n3)ncnc2c1)CCOP(=O)(O)O [barasertib]
# Outline: as §1
# [2] = compound: CC[C@@H]1C(=O)N(C)c2cnc(Nc3ccc(C(=O)NC4CCN(C)CC4)cc3OC)nc2N1C1CCCC1
# Outline: as §1
# volasertib = compound: CC[C@@H]1C(=O)N(C)c2cnc(Nc3ccc(C(=O)N[C@H]4CC[C@H](N5CCN(CC6CC6)CC5)CC4)cc3OC)nc2N1C(C)C [volasertib]
# Outline: as §1
# [3] = compound: CCn1c(C(=O)N(C2CC2)C2CC2)cc2c3c(ncn3C)c(Nc3cc(C)n(C)n3)nc21
# Outline: as §1
# [4] = compound: CCn1cc(-c2ccnc3[nH]c(-c4cccc(CN(C)C)c4)cc23)c(-c2ccc(NC(=O)N(C)C)cc2)n1
# Outline: as §1
# [5] = compound: CN1CCC(CNc2ccc3ncc(-c4cccc(OC(F)(F)F)c4)n3n2)CC1
# Outline: as §1
# saracatinib = compound: CN1CCN(CCOc2cc(OC3CCOCC3)c3c(Nc4c(Cl)ccc5c4OCO5)ncnc3c2)CC1 [saracatinib]
# Outline: as §1
# sotrastaurin = compound: CN1CCN(c2nc(C3=C(c4c[nH]c5ccccc45)C(=O)NC3=O)c3ccccc3n2)CC1 [sotrastaurin]
# Outline: as §1
# Chain of UniProt Q9UBK9 (Q9UBK9 whole entry, looked up): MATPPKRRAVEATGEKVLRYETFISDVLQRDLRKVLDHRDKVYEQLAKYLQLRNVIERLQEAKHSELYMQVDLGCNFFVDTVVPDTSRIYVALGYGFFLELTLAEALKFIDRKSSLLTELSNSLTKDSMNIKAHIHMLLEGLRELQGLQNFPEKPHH
# Chain of UniProt O14980 (O14980 whole entry, looked up): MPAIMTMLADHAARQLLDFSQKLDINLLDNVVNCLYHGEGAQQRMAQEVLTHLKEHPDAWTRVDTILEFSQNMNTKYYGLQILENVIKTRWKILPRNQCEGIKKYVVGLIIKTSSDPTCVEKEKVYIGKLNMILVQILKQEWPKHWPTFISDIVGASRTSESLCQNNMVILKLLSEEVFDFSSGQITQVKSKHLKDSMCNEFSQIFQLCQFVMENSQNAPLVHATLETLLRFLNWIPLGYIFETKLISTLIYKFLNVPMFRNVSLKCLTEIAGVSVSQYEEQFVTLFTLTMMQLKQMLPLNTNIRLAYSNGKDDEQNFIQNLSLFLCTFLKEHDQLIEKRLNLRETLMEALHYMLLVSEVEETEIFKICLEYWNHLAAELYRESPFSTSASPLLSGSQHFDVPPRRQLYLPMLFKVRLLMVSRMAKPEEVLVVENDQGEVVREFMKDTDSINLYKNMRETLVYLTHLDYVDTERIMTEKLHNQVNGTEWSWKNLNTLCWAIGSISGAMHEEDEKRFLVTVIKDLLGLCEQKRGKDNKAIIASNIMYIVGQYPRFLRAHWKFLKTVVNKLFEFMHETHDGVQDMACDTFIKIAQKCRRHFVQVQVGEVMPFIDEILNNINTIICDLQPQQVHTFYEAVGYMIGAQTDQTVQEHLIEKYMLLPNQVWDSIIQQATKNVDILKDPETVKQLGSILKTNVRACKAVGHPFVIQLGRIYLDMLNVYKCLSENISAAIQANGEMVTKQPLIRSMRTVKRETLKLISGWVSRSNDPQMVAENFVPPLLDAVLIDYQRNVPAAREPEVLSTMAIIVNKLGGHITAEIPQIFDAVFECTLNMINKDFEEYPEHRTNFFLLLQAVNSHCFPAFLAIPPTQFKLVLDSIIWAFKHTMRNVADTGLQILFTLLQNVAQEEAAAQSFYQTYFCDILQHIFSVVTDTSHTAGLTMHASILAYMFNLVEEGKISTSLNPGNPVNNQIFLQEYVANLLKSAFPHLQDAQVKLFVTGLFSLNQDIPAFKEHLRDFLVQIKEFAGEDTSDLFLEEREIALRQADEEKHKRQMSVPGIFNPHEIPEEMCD
# Chain of UniProt Q9NQZ2 (Q9NQZ2 whole entry, looked up): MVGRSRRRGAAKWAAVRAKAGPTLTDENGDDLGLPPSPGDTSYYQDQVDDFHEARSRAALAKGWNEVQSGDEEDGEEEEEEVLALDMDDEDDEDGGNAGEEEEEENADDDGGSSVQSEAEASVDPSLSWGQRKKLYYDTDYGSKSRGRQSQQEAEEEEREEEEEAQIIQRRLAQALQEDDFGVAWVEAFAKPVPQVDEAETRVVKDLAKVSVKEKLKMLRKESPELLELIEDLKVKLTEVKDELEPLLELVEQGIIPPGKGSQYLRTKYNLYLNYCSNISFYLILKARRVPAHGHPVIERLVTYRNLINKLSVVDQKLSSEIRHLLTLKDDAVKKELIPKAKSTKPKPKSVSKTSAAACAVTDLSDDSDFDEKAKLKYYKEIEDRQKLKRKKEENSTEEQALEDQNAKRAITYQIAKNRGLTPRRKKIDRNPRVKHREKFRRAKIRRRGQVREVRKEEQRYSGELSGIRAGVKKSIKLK
# Chain of UniProt Q9UPT9 (Q9UPT9 whole entry, looked up): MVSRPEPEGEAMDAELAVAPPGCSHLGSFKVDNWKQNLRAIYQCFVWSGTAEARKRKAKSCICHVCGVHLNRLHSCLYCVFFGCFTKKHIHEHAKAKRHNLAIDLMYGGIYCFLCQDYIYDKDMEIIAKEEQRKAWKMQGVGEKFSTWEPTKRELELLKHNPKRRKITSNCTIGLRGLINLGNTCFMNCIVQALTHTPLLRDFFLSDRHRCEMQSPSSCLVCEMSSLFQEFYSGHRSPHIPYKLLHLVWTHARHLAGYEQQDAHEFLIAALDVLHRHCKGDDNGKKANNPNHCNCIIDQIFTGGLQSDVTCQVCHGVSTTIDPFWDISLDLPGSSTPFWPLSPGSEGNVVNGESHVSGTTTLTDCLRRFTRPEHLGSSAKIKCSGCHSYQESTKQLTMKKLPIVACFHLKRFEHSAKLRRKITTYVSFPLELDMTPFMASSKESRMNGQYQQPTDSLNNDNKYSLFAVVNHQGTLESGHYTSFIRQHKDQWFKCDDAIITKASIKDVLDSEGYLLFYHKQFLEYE
# Chain of UniProt O43379 (O43379 whole entry, looked up): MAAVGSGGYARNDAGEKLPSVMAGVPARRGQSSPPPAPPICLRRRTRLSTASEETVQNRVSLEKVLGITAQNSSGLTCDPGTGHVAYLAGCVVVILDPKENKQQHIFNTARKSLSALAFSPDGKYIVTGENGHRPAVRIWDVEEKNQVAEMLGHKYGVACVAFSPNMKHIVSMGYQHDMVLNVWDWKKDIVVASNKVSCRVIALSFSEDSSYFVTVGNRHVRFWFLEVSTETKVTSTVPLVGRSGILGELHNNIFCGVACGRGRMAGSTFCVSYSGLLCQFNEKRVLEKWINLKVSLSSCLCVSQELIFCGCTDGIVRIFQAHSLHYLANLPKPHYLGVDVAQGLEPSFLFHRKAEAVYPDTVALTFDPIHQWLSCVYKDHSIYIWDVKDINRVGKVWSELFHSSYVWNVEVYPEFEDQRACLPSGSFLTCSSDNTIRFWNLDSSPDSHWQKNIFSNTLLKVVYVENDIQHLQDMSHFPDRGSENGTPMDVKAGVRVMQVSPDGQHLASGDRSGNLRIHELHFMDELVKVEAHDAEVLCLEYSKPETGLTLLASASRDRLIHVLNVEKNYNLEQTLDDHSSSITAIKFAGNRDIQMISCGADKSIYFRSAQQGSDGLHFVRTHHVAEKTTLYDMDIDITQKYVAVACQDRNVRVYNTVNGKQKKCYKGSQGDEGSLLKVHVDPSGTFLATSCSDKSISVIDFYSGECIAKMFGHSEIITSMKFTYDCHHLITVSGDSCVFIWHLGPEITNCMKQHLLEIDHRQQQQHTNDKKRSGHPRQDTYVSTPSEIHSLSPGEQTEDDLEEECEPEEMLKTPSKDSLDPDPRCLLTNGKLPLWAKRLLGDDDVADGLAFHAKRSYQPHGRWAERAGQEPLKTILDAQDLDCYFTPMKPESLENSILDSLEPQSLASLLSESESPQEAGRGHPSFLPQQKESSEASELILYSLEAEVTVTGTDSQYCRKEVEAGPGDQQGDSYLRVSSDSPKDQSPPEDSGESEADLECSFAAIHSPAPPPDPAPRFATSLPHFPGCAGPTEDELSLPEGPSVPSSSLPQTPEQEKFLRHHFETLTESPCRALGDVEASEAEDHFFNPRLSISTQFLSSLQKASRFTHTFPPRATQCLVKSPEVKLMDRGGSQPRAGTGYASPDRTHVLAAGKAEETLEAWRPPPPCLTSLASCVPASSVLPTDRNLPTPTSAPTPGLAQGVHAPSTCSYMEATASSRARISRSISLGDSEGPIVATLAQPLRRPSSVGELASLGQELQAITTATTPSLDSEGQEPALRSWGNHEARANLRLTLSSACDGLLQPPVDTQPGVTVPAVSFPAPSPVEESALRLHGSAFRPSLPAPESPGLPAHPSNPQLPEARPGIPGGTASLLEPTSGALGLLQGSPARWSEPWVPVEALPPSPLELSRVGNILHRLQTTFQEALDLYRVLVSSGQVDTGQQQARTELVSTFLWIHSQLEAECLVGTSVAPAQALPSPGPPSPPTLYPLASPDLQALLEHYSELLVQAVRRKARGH
# Chain of UniProt Q9UL40 (Q9UL40 whole entry, looked up): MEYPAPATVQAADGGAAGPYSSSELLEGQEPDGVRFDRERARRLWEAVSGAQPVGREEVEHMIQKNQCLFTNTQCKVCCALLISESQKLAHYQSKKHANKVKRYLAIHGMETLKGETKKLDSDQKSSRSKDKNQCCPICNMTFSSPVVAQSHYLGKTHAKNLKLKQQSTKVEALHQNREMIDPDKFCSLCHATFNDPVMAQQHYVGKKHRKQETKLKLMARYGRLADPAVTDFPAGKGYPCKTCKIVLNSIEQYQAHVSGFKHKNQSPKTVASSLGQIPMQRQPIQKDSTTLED
# Chain of UniProt Q96K21 (Q96K21 whole entry, looked up): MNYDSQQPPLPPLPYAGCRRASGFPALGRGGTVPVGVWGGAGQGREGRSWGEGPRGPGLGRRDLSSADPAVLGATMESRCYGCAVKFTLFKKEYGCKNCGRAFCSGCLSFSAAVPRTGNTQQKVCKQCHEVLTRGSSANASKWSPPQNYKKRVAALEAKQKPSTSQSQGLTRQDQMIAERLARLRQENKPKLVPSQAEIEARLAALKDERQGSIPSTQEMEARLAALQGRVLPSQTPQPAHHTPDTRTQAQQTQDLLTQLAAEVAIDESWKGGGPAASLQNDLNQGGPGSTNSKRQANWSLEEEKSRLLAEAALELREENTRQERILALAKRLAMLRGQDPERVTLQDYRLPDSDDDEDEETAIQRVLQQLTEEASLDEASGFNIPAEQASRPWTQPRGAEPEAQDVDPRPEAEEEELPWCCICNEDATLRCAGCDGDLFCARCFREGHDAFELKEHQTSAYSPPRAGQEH
# Chain of UniProt P50552 (P50552 whole entry, looked up): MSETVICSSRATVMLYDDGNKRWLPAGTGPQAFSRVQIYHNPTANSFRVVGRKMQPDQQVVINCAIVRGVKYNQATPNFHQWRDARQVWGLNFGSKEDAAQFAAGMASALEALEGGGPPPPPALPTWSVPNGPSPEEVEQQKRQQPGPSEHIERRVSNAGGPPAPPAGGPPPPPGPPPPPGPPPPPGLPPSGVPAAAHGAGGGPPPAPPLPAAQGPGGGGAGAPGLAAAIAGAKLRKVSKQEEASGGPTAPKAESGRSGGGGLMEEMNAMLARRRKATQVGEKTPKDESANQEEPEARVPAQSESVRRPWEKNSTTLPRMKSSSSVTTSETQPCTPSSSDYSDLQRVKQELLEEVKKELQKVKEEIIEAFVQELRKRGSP
Target,log2 fold change (vemurafenib),log2 fold change [1],log2 fold change (barasertib),log2 fold change [2],log2 fold change (volasertib),log2 fold change [3],log2 fold change [4],log2 fold change [5],log2 fold change (saracatinib),log2 fold change (sotrastaurin)
VPS28 (UniProt Q9UK41),-0.012,0.016,0.178,-0.035,-0.012,0.067,-0.208,0.018,0.01,-0.007
UTP3 (UniProt Q9NQZ2),0.004,0.012,0.058,-0.009,-0.011,-0.047,0,-0.02,0.011,0.05
VPS13C (UniProt Q709C8),0.018,0.028,0.12,0.112,-0.017,-0.01,0,0.02,0.028,0.026
VANGL1 (UniProt Q8TAA9),-0.075,0.023,0.101,0.004,-0.009,0.105,-0.088,0.058,0.044,0.125
ZNF593 (UniProt O00488),0.001,0.037,-0.026,-0.174,-0.034,0.078,-0.012,0.016,-0.012,-0.105
ZDHHC18 (UniProt Q9NUE0),0.043,0.026,0.016,-0.019,-0.052,-0.068,-0.138,0.085,0.036,0.04
USE1 (UniProt Q9NZ43),-0.071,-0.049,0.021,0.036,0.04,0.093,0.002,-0.103,-0.02,0.017
ZNHIT6 (UniProt Q9NWK9),-0.001,0.035,0.009,0.023,-0.016,0.05,0.089,-0.071,-0.029,-0.005
VTN (UniProt P04004),0.029,0.058,0.043,0.063,-0.001,0.011,-0.615 (active),0.289,0.075,-0.012
XPO1 (UniProt O14980),0.015,0.005,0.023,-0.055,-0.026,0.013,-0.05,0.019,0.033,0.022
WDR45 isoform 2 (UniProt Q9Y484),-0.028,0.043,0.005,0.052,0,0.12,-0.19,0.086,0.01,0.024
VPS41 (UniProt P49754),-0.018,-0.016,0.085,0.005,-0.078,0.06,0.074,-0.054,0.002,0.058
ZMYM4 (UniProt Q5VZL5),0.008,0.003,0.126,0.013,0.041,0.033,0.013,0.029,0.023,0.043
WDR62 isoform 4 (UniProt O43379),0.004,0.065,0.031,-0.063,0,0.003,-0.009,-0.044,0.04,0.031
ZC2HC1A (UniProt Q96GY0),0.13,-0.032,0.078,0.086,0.031,0.035,-0.057,0.117,-0.011,0.016
ZBTB33 (UniProt Q86T24),0.01,-0.017,-0.199,-0.002,-0.673 (active),0,0.034,-0.008,0.033,0.015
USP16 (UniProt Q9Y5T5),0.038,0.005,0.016,-0.009,-0.011,0.01,0.039,-0.045,0.054,0.013
VAC14 (UniProt Q08AM6),-0.002,0.008,0.021,-0.021,-0.02,0.013,-0.032,0.007,0.007,0
VASP (UniProt P50552),-0.012,-0.011,-0.069,-0.022,-0.008,0.009,0.006,-0.009,0.007,-0.004
XPO5 (UniProt Q9HAV4),-0.006,0.005,0.022,-0.028,-0.062,0.027,-0.043,-0.041,0.011,0.007

Target,log2 fold change (vemurafenib),log2 fold change [1],log2 fold change (barasertib),log2 fold change [2],log2 fold change (volasertib),log2 fold change [3],log2 fold change [4],log2 fold change [5],log2 fold change (saracatinib),log2 fold change (sotrastaurin)
YTHDF3 (UniProt Q7Z739),-0.019,0.002,0.119,0.058,-0.071,0.168,-0.041,0.01,0.076,-0.083
VPS16 (UniProt Q9H269),0.038,0.009,0.007,0.063,-0.04,0.028,-0.049,-0.015,-0.017,-0.002
ZNF217 (UniProt O75362),0.043,0.019,0.047,0.099,-0.021,-0.028,-0.021,0.076,0.013,0.052
WDR20 isoform 7 (UniProt Q8TBZ3),0.047,0,0.087,0.054,-0.039,-0.017,0.039,-0.039,0.065,-0.036
VARS (UniProt P26640),0.028,0.007,0.036,-0.077,-0.082,0.04,-0.014,-0.039,-0.001,0.03
WRN (UniProt Q14191),-0.032,-0.065,0.026,-0.032,0.007,0.053,-0.052,0.022,0.008,0.031
ZC3H13 (UniProt Q5T200),-0.027,-0.037,-0.045,0.036,-0.013,-0.031,0.033,0,-0.046,0.222
VPS35L (UniProt Q7Z3J2),0.016,0.002,0.001,-0.072,-0.047,-0.004,-0.02,-0.005,0.004,0.046
ZZEF1 (UniProt O43149),-0.013,0.012,0.051,-0.015,-0.028,-0.006,-0.116,0.029,0.036,0.01
ZHX1 (UniProt Q9UKY1),-0.058,0.057,0.059,0.144,-0.079,-0.056,-0.603 (active),0.526 (active),0.011,0.029
VPS11 (UniProt Q9H270),-0.002,0.034,0.013,-0.033,-0.038,0.015,-0.051,-0.007,0.039,0.019
UXT isoform 2 (UniProt Q9UBK9),-0.023,0,0.056,0.321 (active),-0.004,-0.088,-0.05,0.032,0.053,0.001
UPF3B (UniProt Q9BZI7),0.027,0.01,-0.006,0.026,0.004,-0.019,-0.231 (active),0.031,0.005,-0.019
UNC45A (UniProt Q9H3U1),0.013,0.012,0.018,-0.022,-0.039,0.025,0.02,-0.081,0.017,-0.001
ZNF346 (UniProt Q9UL40),,0.007,0.013,0.029,-0.047,-0.018,0.017,-0.051,0.001,0.011
VHL (UniProt P40337),0.027,,-0.005,-0.065,,-0.054,0.11,-0.086,0.019,-0.038
ZNF845 (UniProt Q96IR2),0.085,-0.024,0.088,,-0.044,0.135,-0.012,0.078,-0.019,-0.012
USP22 (UniProt Q9UPT9),-0.019,,0.008,0.026,,0.034,0.031,0,-0.026,0.018
ZNF281 (UniProt Q9Y2X9),,,,,,0.011,,,-0.069,0.028
ZSWIM8 isoform 4 (UniProt A7E2V4),-0.173,,0.22,0.039,,0.038,-0.094,-0.071,0.018,0.039

Target,log2 fold change (vemurafenib),log2 fold change [1],log2 fold change (barasertib),log2 fold change [2],log2 fold change (volasertib),log2 fold change [3],log2 fold change [4],log2 fold change [5],log2 fold change (saracatinib),log2 fold change (sotrastaurin)
UNKL (UniProt E9PDK2),-0.118,,0.047,-0.075,,,,,0.002,-0.05
URGCP (UniProt Q8TCY9),0.191,,-0.023,,,-0.069,,,0,
WAC isoform 5 (UniProt Q9BTA9),,,,,,0.047,,,-0.078,
UTRN isoform 2 (UniProt P46939),,,-0.019,-0.318,,,0.148,-0.003,,
WIPI2 isoform 6 (UniProt Q9Y4P8),,,0.04,,,,-0.24,-0.016,,
ULK3 isoform 4 (UniProt Q6PHR2),0.022,-0.042,0.001,-0.196,-0.139,,-0.634 (active),-0.285,0.18,-0.077
YBEY (UniProt P58557),-0.119,,,-0.054,,,,,-0.058,
UNC13A (UniProt Q9UPW8),,,,,,,-1.79 (active),0.531,,
ZBTB40 (UniProt Q9NUA8),0.06,-0.076,,,0.029,-0.014,-0.127,0.095,-0.017,-0.012
ZSCAN26 (UniProt Q16670),,,,,,,,,,-0.239
WAS (UniProt P42768),,,0.046,0.043,,,0.007,0.019,-0.136,
ZNF146 (UniProt Q15072),,,,,,,,,0.247,
ZFYVE19 isoform 3 (UniProt Q96K21),,0.048,-0.037,,-0.231,,,,,
ZNF644 (UniProt Q9H582),0.027,,0.045,0.047,,-0.136,-0.05,-0.023,-0.086,0.013
WSB1 (UniProt Q9Y6I7),,,,,,0.105,0.078,0.08,-0.159,
VASN (UniProt Q6EMK4),,,,0.046,,0.023,,,0.065,
ZYG11A (UniProt Q6WRX3),,-0.15,0.286,,-0.017,-0.035,-0.16,0.011,,
WAC (UniProt Q9BTA9),0.018,0.051,0.077,0,-0.003,0.051,0.061,0.024,0.013,-0.002
XPOT (UniProt F5GYW6),,-0.204,,,-0.112,,,,,
ZKSCAN8 (UniProt Q15776),0.049,-0.173,,-0.019,-0.17,-0.001,,,0.028,0.027
